Among the test systems are NCI-H23 lung; NCI-H226 lung; NCI-H322M lung; HOP-62 NSCLC; NCI-H460 lung; HOP-92 NSCLC; NCI-H522 lung; A549/ATCC NSCLC; 786-0 renal; DU-145 prostate; MALME-3M melanoma; MDA-MB-231 breast; RXF 393 renal; SF-268 CNS; SF-295 CNS; SF-539 CNS; UACC-257 melanoma; M14 melanoma; COLO 205 colon; K-562 leukemia.
Common to all, as to assay: NCI-60 one-dose screen, 48 h (100 = growth as untreated, 0 = no growth, -100 = all killed)
Holding throughout (settings): 10 µM unless noted

Each structure is given as a SMILES string. About 83,000 compounds went through this panel and 20% of them were active in at least one assay; those are over-represented in the sample as a whole.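 How to read the values: 0–100, growth inhibition (40 = 60% inhibited); 0, no net growth; -100 to 0, cell death (-40 = 40% of starting cells died; -100 = all dead).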 A number with no mark means an inactive call. Active and inactive are the calls of the source. Rule for the calls: active = growth percent below 10; inactive = the rest.

Take `O=[N+]([O-])c1ccc(-c2cc3c(Nc4ccc(Cl)c(C(F)(F)F)c4)ncnc3s2)cc1`: the growth in the assay with NCI-H23 lung is -6.97% (active); in the assay on NCI-H226 lung it was 20.1%; with NCI-H322M lung, 20.9%; in the assay on HOP-62 NSCLC it was 20.8%; in the assay with NCI-H460 lung, 4.13% (active); in the assay on HOP-92 NSCLC it was -14.3% (active). Further, the growth in the assay with NCI-H522 lung is -1.24% (active); with A549/ATCC NSCLC it was 10.1%; in the assay with 786-0 renal, 19.2%; in the assay with DU-145 prostate, 23%; in the assay with MALME-3M melanoma it was -22.8% (active); with MDA-MB-231 breast it was 5.95% (active). Besides, the growth was 5.99% (active) with RXF 393 renal; 24.3% in the assay on SF-268 CNS; -6.39% (active) in the assay with SF-295 CNS; 14.9% with SF-539 CNS; -18.6% (active) in the assay on UACC-257 melanoma; 19.4% with M14 melanoma.
Regarding `Cn1cc(-c2ccc3ncc(-c4ccc(CC(=O)Nc5cc(C(C)(C)C)nn5C)cc4)cc3c2)cn1`, the growth with NCI-H23 lung is 7.05% [30 µM] (active); in the assay on NCI-H226 lung, 11.5% [30 µM]; with NCI-H322M lung it was 15% [30 µM]; in the assay with HOP-62 NSCLC, 17.6% [30 µM]; in the assay with HOP-92 NSCLC, 31.6% [30 µM]; in the assay on NCI-H522 lung, -2.49% [30 µM] (active). The growth in the assay with A549/ATCC NSCLC is 17.8% [30 µM]; in the assay with 786-0 renal, 39.6% [30 µM]; in the assay with COLO 205 colon it was 5.26% [30 µM] (active); with DU-145 prostate, 18.1% [30 µM]; in the assay on K-562 leukemia it was 7% [30 µM] (active); in the assay with MALME-3M melanoma, -0.381% [30 µM] (active). Further, the growth with MDA-MB-231 breast is 36% [30 µM]; in the assay with SF-268 CNS, 25.3% [30 µM]; with SF-295 CNS, 12.2% [30 µM]; with SF-539 CNS it was 19.3% [30 µM]; in the assay on UACC-257 melanoma, 7.37% [30 µM] (active).
As for `Cc1cccc(-c2cc(O)c(C(=O)N3CCOCC3)s2)c1`, the growth in the assay with NCI-H23 lung was 55.2%; in the assay on NCI-H226 lung, 68%; in the assay with NCI-H322M lung, 63.6%; in the assay on HOP-62 NSCLC, 38.3%; in the assay on HOP-92 NSCLC, 73.7%; in the assay on NCI-H522 lung, 0.179% (active). The growth in the assay on A549/ATCC NSCLC was 37.7%; in the assay on 786-0 renal, 51.4%; with COLO 205 colon, 94.9%; with DU-145 prostate it was 60.3%; in the assay on MALME-3M melanoma it was 52.6%; in the assay on MDA-MB-231 breast it was 56.7%. Besides, the growth with RXF 393 renal is 62.9%; with SF-268 CNS it was 57.1%; in the assay on SF-295 CNS it was 37.9%; in the assay with SF-539 CNS, 33.6%; in the assay on UACC-257 melanoma, 52.8%.
Consider `CCOc1ccc2nc(-c3cccc(OCC(=O)NC(C)C)c3)nc(Nc3ccc(-c4cn[nH]c4)cc3)c2c1`, for which the growth is 11.3% in the assay with NCI-H23 lung; 38.8% in the assay with NCI-H226 lung; -8.36% (active) with NCI-H322M lung; -36.3% (active) in the assay with HOP-62 NSCLC; -27.9% (active) in the assay with HOP-92 NSCLC; -25.3% (active) with NCI-H522 lung. In addition, the growth with A549/ATCC NSCLC is -34.9% (active); with 786-0 renal, -12.5% (active); with DU-145 prostate, 4.3% (active); with K-562 leukemia it was -17.1% (active); in the assay with MALME-3M melanoma, -66% (active); in the assay on MDA-MB-231 breast, 2.7% (active). Further, the growth in the assay with RXF 393 renal is -43.7% (active); in the assay with SF-268 CNS, 12.6%; in the assay on SF-295 CNS, -47.4% (active); in the assay with SF-539 CNS, -79.6% (active); in the assay with UACC-257 melanoma, -53.7% (active); in the assay with M14 melanoma, 11.6%.
On to `Cc1cc(N(CCCNc2ccnc3cc(Cl)ccc23)Cc2ccccn2)nc(N2CCCC2)n1`, for which the growth with NCI-H23 lung is 78.3%; with NCI-H226 lung, 89.6%; in the assay with NCI-H322M lung it was 75.9%; with HOP-62 NSCLC, 68.4%; with HOP-92 NSCLC it was 59.7%; with NCI-H522 lung, 88%. The growth with A549/ATCC NSCLC is 70.8%; in the assay on 786-0 renal, 73.5%; in the assay with DU-145 prostate, 91.2%; with K-562 leukemia, 9.27% (active); in the assay on MALME-3M melanoma, 70.9%; in the assay with MDA-MB-231 breast, 56.2%. Moreover, the growth is 54.9% in the assay with RXF 393 renal; 67.3% in the assay with SF-268 CNS; 75.5% with SF-295 CNS; 52.3% with SF-539 CNS; 81.6% in the assay on UACC-257 melanoma; 93.7% with M14 melanoma.
Consider `CNC(=O)c1c(NC(=O)c2ccc(C(C)(C)C)cc2)sc2c1CCC(=O)C2`, for which the growth is 6.65% (active) in the assay on NCI-H23 lung; -2.45% (active) in the assay with NCI-H226 lung; 35.4% in the assay with NCI-H322M lung; 17% in the assay on HOP-62 NSCLC; -22.3% (active) in the assay with HOP-92 NSCLC; -37% (active) with NCI-H522 lung. Also, the growth in the assay on A549/ATCC NSCLC was 15.8%; in the assay with 786-0 renal, 29.3%; with DU-145 prostate it was 27.7%; with K-562 leukemia, 5.54% (active); in the assay with MALME-3M melanoma, -12.8% (active); in the assay with MDA-MB-231 breast it was -20.5% (active). Also, the growth is -11.3% (active) with RXF 393 renal; 14% with SF-268 CNS; 2.19% (active) in the assay on SF-295 CNS; -51.9% (active) in the assay with SF-539 CNS; 16.8% in the assay with UACC-257 melanoma; 3.53% (active) in the assay with M14 melanoma.
Regarding `O=C1c2ccccc2C(=O)c2cc(Cn3cc[n+](Cc4ccc5ccccc5c4)c3)ccc21`, the growth with NCI-H23 lung was 75.6%; in the assay with NCI-H226 lung it was 83.3%; with NCI-H322M lung, 91%; with HOP-62 NSCLC, 107%; in the assay on HOP-92 NSCLC, 47.8%; in the assay on NCI-H522 lung it was 38.9%. Further, the growth was 110% with A549/ATCC NSCLC; 98.8% with 786-0 renal; 58.6% in the assay with COLO 205 colon; 115% in the assay with DU-145 prostate; 32.5% in the assay on K-562 leukemia; 66.5% in the assay on MALME-3M melanoma. The growth with MDA-MB-231 breast is 81.4%; in the assay on SF-268 CNS, 72.5%; in the assay on SF-295 CNS, 94.9%; in the assay with SF-539 CNS it was 84.1%; in the assay on UACC-257 melanoma it was 56.1%.
As for `C/C(=N\NC(N)=S)c1nc2ccc(Cl)cc2[nH]1`, the growth is 75.4% with NCI-H23 lung; 46.3% in the assay with NCI-H226 lung; 70% in the assay on NCI-H322M lung; 43% with HOP-62 NSCLC; 79.5% with HOP-92 NSCLC; 34% with NCI-H522 lung. Moreover, the growth in the assay with A549/ATCC NSCLC was 34.4%; with 786-0 renal it was 31.2%; in the assay with COLO 205 colon it was 45%; with DU-145 prostate, 34.1%; in the assay on K-562 leukemia, 39.5%; in the assay on MALME-3M melanoma, 113%. Moreover, the growth was 63.2% in the assay with MDA-MB-231 breast; 48.9% in the assay with RXF 393 renal; 33.2% in the assay on SF-268 CNS; 44.8% in the assay with SF-295 CNS; 43% with SF-539 CNS; 68.8% in the assay with UACC-257 melanoma.

The record behind these values is PubChem BioAssay (NCI).
